Data reported in PubChem BioAssay AID1745853 (National Center for Advancing Translational Sciences (NCATS), 2022).
Where “and” joins values, the source holds several entries; their conditions need not be identical. Equal entries are not always repeated. Among all 25,000 compounds or so, about 970 (3.9%) were called active. About 8% were inconclusive and are not listed. The rule behind the calls is not given here. The entries come from a sample that favours actives as a whole. The source holds several records for some structures; these can differ, active in one and inactive in another.

How the values were obtained:
Test in all cases: Primary Screen for Target Class Profiling of Small Molecule Inhibitors of Methyltransferases
[1] = target: Catechol O-methyltransferase (Homo sapiens) (UniProt P21964); details: purified enzyme, MTase-Glo SAH luminescence; activity change, negative = inhibition: at 40 µM, stronger effect = lower value; outcome: 40 uM
Chain of Catechol O-methyltransferase (Homo sapiens) (P21964 whole entry, looked up): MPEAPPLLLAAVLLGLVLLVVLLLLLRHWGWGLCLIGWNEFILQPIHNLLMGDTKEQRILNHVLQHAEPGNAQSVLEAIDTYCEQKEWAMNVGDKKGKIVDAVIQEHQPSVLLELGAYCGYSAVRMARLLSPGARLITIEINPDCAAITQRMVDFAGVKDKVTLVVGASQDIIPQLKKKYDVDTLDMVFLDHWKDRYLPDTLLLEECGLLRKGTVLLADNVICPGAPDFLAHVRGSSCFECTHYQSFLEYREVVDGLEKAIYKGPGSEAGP
Procedure, shortened: (§1)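 Each enzyme was reacted with SAM and its substrate, with compounds tested once at 40 uM; SAH formed was read by MTase-Glo luminescence.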

[2] = target: Glycine N-methyltransferase (Homo sapiens) (UniProt Q14749); details: purified enzyme, MTase-Glo SAH luminescence; measured here: GNMT inhibition; at 40 µM; stronger effect = lower value
Chain of Glycine N-methyltransferase (Homo sapiens) (Q14749 whole entry, looked up): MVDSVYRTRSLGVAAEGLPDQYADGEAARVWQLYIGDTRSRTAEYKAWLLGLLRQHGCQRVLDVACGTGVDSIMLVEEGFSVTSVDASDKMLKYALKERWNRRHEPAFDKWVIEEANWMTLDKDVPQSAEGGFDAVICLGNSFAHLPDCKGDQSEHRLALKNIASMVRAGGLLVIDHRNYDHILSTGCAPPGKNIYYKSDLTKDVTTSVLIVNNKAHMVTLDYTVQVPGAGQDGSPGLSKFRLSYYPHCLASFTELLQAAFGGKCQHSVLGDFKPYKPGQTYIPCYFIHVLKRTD
Procedure, shortened: as §1

[3] = target: Guanidinoacetate N-methyltransferase (Homo sapiens) (UniProt Q14353); details: purified enzyme, MTase-Glo SAH luminescence; measured here: GAMT inhibition; at 40 µM; stronger effect = lower value
Procedure, shortened: as §1

[4] = target: Histamine N-methyltransferase (Homo sapiens) (UniProt P50135); details: purified enzyme, MTase-Glo SAH luminescence; measured here: HNMT inhibition; at 40 µM; stronger effect = lower value
Chain of Histamine N-methyltransferase (Homo sapiens) (P50135 whole entry, looked up): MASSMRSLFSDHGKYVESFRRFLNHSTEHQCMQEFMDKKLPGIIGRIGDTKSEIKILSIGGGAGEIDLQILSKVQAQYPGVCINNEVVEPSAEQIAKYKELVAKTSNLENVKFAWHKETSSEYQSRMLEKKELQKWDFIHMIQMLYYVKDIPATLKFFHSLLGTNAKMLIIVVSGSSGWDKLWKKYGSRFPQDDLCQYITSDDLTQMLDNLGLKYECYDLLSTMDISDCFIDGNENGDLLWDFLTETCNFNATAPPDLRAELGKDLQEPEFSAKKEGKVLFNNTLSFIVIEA
Procedure, shortened: as §1

[5] = target: Nicotinamide N-methyltransferase (Homo sapiens) (UniProt P40261); details: purified enzyme, MTase-Glo SAH luminescence; measured here: NNMT inhibition; at 40 µM; stronger effect = lower value
Chain of Nicotinamide N-methyltransferase (Homo sapiens) (P40261 whole entry, looked up): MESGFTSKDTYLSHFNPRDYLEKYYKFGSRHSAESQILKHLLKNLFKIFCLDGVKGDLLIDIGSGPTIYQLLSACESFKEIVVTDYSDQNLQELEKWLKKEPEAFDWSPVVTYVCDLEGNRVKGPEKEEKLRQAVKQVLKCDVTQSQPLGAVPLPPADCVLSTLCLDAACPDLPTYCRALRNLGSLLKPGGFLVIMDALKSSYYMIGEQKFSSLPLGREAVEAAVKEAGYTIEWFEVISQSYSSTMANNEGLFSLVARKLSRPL
Procedure, shortened: as §1

[6] = target: Phenylethanolamine N-methyltransferase (Homo sapiens) (UniProt P11086); details: purified enzyme, MTase-Glo SAH luminescence; measured here: PNMT inhibition; at 40 µM; stronger effect = lower value
Chain of Phenylethanolamine N-methyltransferase (Homo sapiens) (P11086 whole entry, looked up): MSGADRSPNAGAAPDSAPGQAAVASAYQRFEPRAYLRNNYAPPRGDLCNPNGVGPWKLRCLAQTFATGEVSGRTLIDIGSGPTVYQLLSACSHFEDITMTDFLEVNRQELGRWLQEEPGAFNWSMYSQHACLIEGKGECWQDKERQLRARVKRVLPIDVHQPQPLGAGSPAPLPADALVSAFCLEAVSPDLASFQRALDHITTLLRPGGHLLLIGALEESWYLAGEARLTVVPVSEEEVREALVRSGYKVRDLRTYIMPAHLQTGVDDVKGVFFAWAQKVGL
Procedure, shortened: as §1
% is set by controls: 0 for no effect and ±100 for the full control effect.

Cc1cc2c(cc1S(=O)(=O)NCc1ccc3c(c1)OCO3)n(C)c(=O)n2C was tested, and the activity change, negative = inhibition [1] was 13.6% (inactive), the activity change, negative = inhibition [2] was 12.8% and the activity change, negative = inhibition [3] was 1.49%. For the same molecule, the activity change, negative = inhibition [4] was 9.41%, the activity change, negative = inhibition [5] was 2.71% and the activity change, negative = inhibition [6] was 6.83%.

With O=C(CCn1ccc2cc(S(=O)(=O)N3CCCC3)ccc21)NCc1cccc(Cl)c1 the activity change, negative = inhibition [1] was -5.13% (inactive), the activity change, negative = inhibition [2] was -5.66% and the activity change, negative = inhibition [3] was 0%. The activity change, negative = inhibition [4] was -0.957%, the activity change, negative = inhibition [5] was -15.3% and the activity change, negative = inhibition [6] was -7.6%.

For CC1(C(=O)NC2CCCC2)Cn2c(cc3ccccc32)C(=O)N1c1ccc(F)cc1 (stereo unspecified), the activity change, negative = inhibition [1] was 1% (inactive), the activity change, negative = inhibition [2] was 0.736% and the activity change, negative = inhibition [3] was 0%. The activity change, negative = inhibition [4] was 3.74%, the activity change, negative = inhibition [5] was 5.9% and the activity change, negative = inhibition [6] was 0.017%.

In the case of CCCn1c(=O)c2ccc(C(=O)NC3CCCC3)cc2n2c(=O)n(Cc3ccc(F)cc3Cl)nc12, the activity change, negative = inhibition [1] is reported as -1.77% (inactive), the activity change, negative = inhibition [2] is reported as -1.81% and the activity change, negative = inhibition [3] is reported as -0.898%. The activity change, negative = inhibition [4] was 5.95%, the activity change, negative = inhibition [5] was -5.65% and the activity change, negative = inhibition [6] was -1.78%.

With Cn1ccc(Nc2cc3c(cn2)CN(CCc2ccccc2)CCN3)n1 the activity change, negative = inhibition [1] was -9.44% (active), the activity change, negative = inhibition [2] was -10.2% and the activity change, negative = inhibition [3] was -12.2%. It also gave an activity change, negative = inhibition [4] of -92.8%, an activity change, negative = inhibition [5] of -17.5% and an activity change, negative = inhibition [6] of -56.1%.

For CN(C)c1cc2c(Nc3ccc4c(cnn4Cc4ccccc4)c3)ncnc2cn1, the activity change, negative = inhibition [1] was -13.2% (active) and -7.52% (inactive), the activity change, negative = inhibition [2] was -7.53% and -14.5% and the activity change, negative = inhibition [3] was 10.1% and 6.13%. For the same molecule, the activity change, negative = inhibition [4] was 1.63% and -3.02%, the activity change, negative = inhibition [5] was -17% and -13.5% and the activity change, negative = inhibition [6] was -62.6% and -40%.

Cc1ccc(C(=O)COC(=O)C(Cc2c[nH]c3ccccc23)NC(=O)c2ccc(Br)cc2)cc1 (stereo unspecified) was tested, and the activity change, negative = inhibition [1] was 9.4% (inactive), the activity change, negative = inhibition [2] was 10.7% and the activity change, negative = inhibition [3] was 0%. The activity change, negative = inhibition [4] was 6.18%, the activity change, negative = inhibition [5] was -1.05% and the activity change, negative = inhibition [6] was 1.41%.

CCCCN1C(=O)c2cc(C(=O)NCc3cccc(OC)c3)nn2CC1(C)C(=O)NC1CCCC1 (stereo unspecified) was tested, and the activity change, negative = inhibition [1] was 4.35% (inactive), the activity change, negative = inhibition [2] was 5.79% and the activity change, negative = inhibition [3] was 1.34%. It also gave an activity change, negative = inhibition [4] of 1.56%, an activity change, negative = inhibition [5] of 5.98% and an activity change, negative = inhibition [6] of 5.6%.

For COc1ccc(OC)c(CCNC(=O)CCn2ccc3cc(S(=O)(=O)N4CCCC4)ccc32)c1, the activity change, negative = inhibition [1] was 1.88% (inactive), the activity change, negative = inhibition [2] was 1.91% and the activity change, negative = inhibition [3] was 4.56%. The activity change, negative = inhibition [4] was 3.65%, the activity change, negative = inhibition [5] was -0.408% and the activity change, negative = inhibition [6] was 0.497%.

For C=C1C(=O)O[C@@H]2[C@H]1CC[C@H](C)[C@]1(CCC(=O)O1)C2(C)O (stereo partly specified), the activity change, negative = inhibition [1] was -16.8% (inactive), the activity change, negative = inhibition [2] was 0% and the activity change, negative = inhibition [3] was 7.54%. For the same molecule, the activity change, negative = inhibition [4] was 11.3%, the activity change, negative = inhibition [5] was -3.81% and the activity change, negative = inhibition [6] was 5.47%.

CCC(C)N1Cc2cc(NC(=O)c3ccc([N+](=O)[O-])cc3)ccc2OCC1=O (stereo unspecified) was tested, and the activity change, negative = inhibition [1] was -3.17% (inactive), the activity change, negative = inhibition [2] was -7.2% and the activity change, negative = inhibition [3] was -10.5%. The activity change, negative = inhibition [4] was -3.63%, the activity change, negative = inhibition [5] was -19.6% and the activity change, negative = inhibition [6] was -7.68%.
